Screening data from PubChem.
This is a sample that favours compounds with a hit; in the whole collection about 19% have one here.
BCR signal inh – qHTS Assay to Find Inhibitors of Chronic Active B-Cell Receptor Signaling | ABC-DLBCL IkBa-CBG/CBR reporter, luminescence ratio, 4 h | Potency, µM (highest dose often 46.1 µM), for inactives: at the highest dose activity change, negative = inhibition, most hits filed as inhibitors | actives 0.05% (n = 340,000) | AID 493014, 2011; active means well fitted inhibition curve with a large enough effect in the signal ratio, with a control signal flat, not every such curve was filed as active; inconclusive means small, poorly fitted or top-dose-only effect, or effect the other way, or a change in a side signal; the % refers to the signal ratio;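 further: potency means the concentration at half of the fitted maximal effect; plate controls were basal doxycycline-induced cells for no effect and cells given 10 µM MG132 for full effect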
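Doxycycline induced both beetle luciferases in TMD8 lymphoma cells; IKK-driven degradation limits the IkappaBalpha-fused green signal, while red luminescence normalises for cell number and nonspecific effects. Compounds tested up to 46 uM, 4 hrs.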
MCF10A rereplic – A quantitative high throughput screen for small molecules that induce DNA re-replication in MCF 10a normal breast cells; actives 2.9% (n = 350,000); MCF 10A DNA re-replication, Hoechst nuclear intensity, 48 h; AID 624296, 2012; Potency, µM (highest dose often 46.1 µM), for inactives: at the highest dose activity, positive = re-replication, actives largely listed as activators; further: potency means the concentration at half of the fitted maximal effect; % of control where 0% means no effect; nearly all actives have a fitted effect of over 50% in size
DT40 TDP1 no CPT – qHTS for Inhibitors of human tyrosyl-DNA phosphodiesterase 1 (TDP1): qHTS in cells in absence of CPT; Potency, µM (titrated, usually from 46.2 µM), for the others: at the highest dose activity change, negative = growth inhibition, usual class: inhibitors; actives 15% (n = 420,000); AID 686978, 2013; DT40 Tdp1-/- hTDP1 cells, no CPT, ATP luminescence, 48 h; further: potency means the concentration at half of the fitted maximal effect; on the % scale 0 is the no-effect control and ±100 the full control effect; nearly all actives have a fitted effect of over 55% in size
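Readout: luminescence from CellTiter-Glo after 30 min in the dark at RT. Cells: DT40 Tdp1-/- with stable hTDP1, 400/well. Exposure: compounds alone, ≥48 hr, 37 °C.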
SW480 rereplic – A quantitative high throughput screen for small molecules that induce DNA re-replication in SW480 colon adenocarcinoma cells. SW480 DNA re-replication, Hoechst DNA content imaging, 48 h. actives 1.8% (n = 340,000). AID 624297, 2012. Potency, µM (top dose mostly 46.1 µM), for the others: at the top dose re-replication activation, actives largely listed as activators; further: potency means the concentration at half of the fitted maximal effect; % of control where 0% means no effect; nearly all actives have a fitted effect of over 55% in size
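Image-based read-out: total Hoechst fluorescence of nuclei (405 nm excitation, 500-530 nm emission), with hits raising the fraction of high-intensity nuclei. SW480 colon cells incubated 48 hr with compounds at 37 C.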
IL-1B inflam inh – qHTS for Inhibitors of Inflammasome Signaling: IL-1-beta AlphaLISA Primary Screen; activity change, % at 57.5 µM; actives 4.7% (n = 360,000); THP-1 LPS/ATP IL-1B secretion, AlphaLISA, 16 h; hits give low values; AID 743279, 2014; in the data active means activity change below about -50%; inconclusive means mostly about -30% to -49%; further: on the % scale 0 is the no-effect control and ±100 the full control effect
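Secreted IL-1B measured by AlphaLISA bead assay after 16 h compound exposure of THP-1 cells; compounds (final up to 57.5 uM) added 1 h before LPS (250 ng/mL) and ATP (1.25 mM) stimulation; lower signal means less secretion.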
DT40 TDP1 CPT – qHTS for Inhibitors of human tyrosyl-DNA phosphodiesterase 1 (TDP1): qHTS in cells in presence of CPT. chicken DT40 Tdp1-/-;hTDP1 cells + 20 nM CPT, ATP luminescence, 48 h. Potency, µM (series often up to 46.2 µM), inactives show at the top dose activity change, negative = growth inhibition, hits mostly inhibitors. actives 12% (n = 420,000); further: potency means the concentration at half of the fitted maximal effect; on the % scale 0 is the no-effect control and ±100 the full control effect; nearly all actives have a fitted effect of over 55% in size
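Cell growth measured by CellTiter-Glo luminescence after a minimum 48 h, 37 C compound exposure with 20 nM CPT in Tdp1-knockout DT40 cells stably expressing hTDP1, seeded 400/well; qHTS titration format.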
The depositor's hits bear a star; u = inconclusive; x = no result shown; [ ] = remark or other dose. Unless noted, the call rests on the fitted dose curve; in most records, active means well fitted curve in the direction sought with a large enough effect; inconclusive means small, poorly fitted or top-dose-only effect, or another doubt; inactive means no such curve, though single readings can be large; an effect the other way counts as inactive or inconclusive.

SMILES	BCR signal inh	MCF10A rereplic	DT40 TDP1 no CPT	SW480 rereplic	IL-1B inflam inh	DT40 TDP1 CPT
COc1ccc(Cl)cc1-c1nc(-c2ccc(NC(=O)c3ccncc3)cc2)no1	x	0%	10µM*	-3%	12	u
CC(NC(=O)c1cccc(Nc2nc3ccccc3n3nnnc23)c1)c1ccccc1 (centres undefined)	x	x	7.3µM*	x	x	9.2µM*
CN1C2=NCCN2C(=O)c2cc(Cl)ccc21	-1%	3%	-28%	u	-17	6%
CC(=O)c1ccc2c(c1)C1C=CCC1C(c1ccncc1)N2 (centres undefined)	2%	-9%	u	-2%	12	-18%
O=C(Nc1ccc2nc3n(c(=O)c2c1)CCCC3)c1ccccc1F	-4%	0%	1%	-22%	-11	-18%
Nc1nc(=S)c2snnc2[nH]1	x	x	16µM*	x	x	11µM*
COc1cc(/C=N/NC(=O)CCC(=O)NC2CCCCC2)ccc1C	6%	-1%	-10%	-6%	10	10%
O=C(NCC1(c2ccccc2)CCCC1)C(=O)NCC1(c2ccccc2)CCCC1	0%	16%	-30%	-7%	0	-1%
COc1ccc(NCc2nnc(SCc3ccc(Cl)cc3)n2-c2ccccc2)cc1	u	u	18µM*	u	-53*	u
CCOC(=O)N1CCN(CCC(=O)Nc2cccc(C)c2)CC1	-2%	4%	-5%	-1%	12	-5%
CC(=O)Nc1ccc(S(=O)(=O)Nc2ccc(-n3cnnn3)cc2)cc1	0%	2%	u	-10%	-5	-22%
COc1ccc(NC(=O)C2CC2(Cl)Cl)cc1S(=O)(=O)N1CCCCC1 (centres undefined)	x	x	u	x	40	u
CC1CCN(c2c(NCc3ccc(C(=O)N4CCc5ccccc54)cc3)c(=O)c2=O)CC1	-17%	3.7µM*	5.8µM*	6.5µM*	110	5.2µM*
Cc1nn(Cc2ccccc2Cl)c2sc(C(=O)Nc3ccccc3N3CCOCC3)cc12	-13%	9.2µM*	u	174%	0	10µM*
CC(C)CC1Nc2ncnc(N3CCCCC3)c2N(Cc2ccccc2)C1=O (centres undefined)	u	13%	18µM*	u	-15	26µM*
Cc1noc(C)c1-c1cncnc1-n1ccnc1	x	x	-1%	x	x	9%
COc1cccc(-c2cc(C(F)(F)F)nc(-n3cc(C)cn3)n2)c1	u	-1%	16µM*	3%	u	15µM*
CCCCN(Cc1ccco1)C(=O)c1cc2c(s1)-c1c(C)cccc1OC2	x	x	23µM*	x	x	u
C=CCSc1nc(-c2ccc3c(c2)OCO3)cc(C(F)(F)F)c1C#N	-13%	15%	u	7.3µM*	0	-19%
c1cnc2ncc3sccc3c2c1	0%	-7%	-14%	16µM*	12	-16%
CCOC(=O)Nc1c(C(=O)OC)[nH]c2cc(OC)ccc12	1%	24%	21µM*	u	30	u
CCc1sc(C(=O)Nc2ccc3c(c2)OCO3)cc1C	0%	15%	u	14%	-80*	-3%
CCOC(=O)c1c(CN(C)C)n(-c2ccccc2)c2cc(Br)c(OC)cc12	-1%	u	u	u	-8	u
NC[C@H]1O[C@H](O[C@H]2[C@H](O)[C@@H](O[C@H]3O[C@H](CO)[C@@H](O)[C@H](N)[C@H]3O)[C@H](N)C[C@@H]2N)[C@H](N)[C@@H](O)[C@@H]1O	x	x	-24%	x	x	u
Cc1ccn2c(Nc3ccc4c(c3)OCO4)c(-c3ccc(O)cc3)nc2c1	u	u	u	-7%	-27	23µM*
SMILES	BCR signal inh	MCF10A rereplic	DT40 TDP1 no CPT	SW480 rereplic	IL-1B inflam inh	DT40 TDP1 CPT
CCCCNC(=O)C(=O)Nc1cc2c3c(c1)CCC(=O)N3CCC2	-3%	16%	5%	-2%	6	19%
COc1ccc(OC)c(-n2c(N)c(C(=O)NCC3CCCO3)c3nc4ccccc4nc32)c1 (centres undefined)	u	8.2µM*	u	16µM*	0	u
COc1ccc(CC(=O)N[C@@H]2c3cc(OC)c(OC)cc3C[C@H]2O)cc1	-1%	u	-6%	-3%	-23	6%
COc1ccc(-c2noc(-c3ccc(N4CCN(c5ccccc5OC)CC4)c([N+](=O)[O-])c3)n2)cc1	x	x	3%	x	x	1%
Cc1ccccc1-c1cc(C(=O)NCc2cccc(Br)c2)nn1CC1CC(c2cccc([N+](=O)[O-])c2)=NO1 (centres undefined)	0%	36%	u	-16%	-7	-26%
O=C1C2CC=CCC2C(=O)N1c1ccc(NCCc2cccc(F)c2)c([N+](=O)[O-])c1 (centres undefined)	6%	u	12µM*	4%	7	u
CCc1cc(Cl)c(OC)c(C(=O)NC[C@@H]2CCCN2CC)c1O	x	u	26µM*	-8%	-7	u
COc1ccccc1NC(=O)CCc1nnc2ccc(N3CCC4(CC3)OCCO4)nn12	-3%	-4%	-3%	-5%	5	-6%
CCNC(=O)C1CCCN(C(=O)c2ccc(C(F)(F)F)cc2)CC1 (centres undefined)	x	x	-7%	x	28	-6%
COC(=O)c1cc(=O)n(-c2ccc(C(F)(F)F)cc2)[nH]1	14%	u	-12%	-7%	8	-2%
COc1ccccc1NC(=O)COc1ccc(Br)cc1CO	u	3%	u	-16%	4	-37%
Cc1ccc(S(=O)(=O)N2C[C@H]3C(=O)C[C@@H](c4ccccc4)N(S(C)(=O)=O)[C@H]3C[C@H]2c2ccccc2)cc1	x	x	u	x	-92*	u
Cc1nc(NC(=O)C23CC4CC(CC(C4)C2)C3)sc1Cc1ccc2c(c1)OCO2	16%	u	21µM*	u	57	u
